# DT40 TDP1 CPT: growth inhibition of DT40 Tdp1-/-;hTDP1 cells with camptothecin (screen for TDP1 inhibitors) | actives 12% (n = 420,000) | Potency, µM (highest dose often 46.2 µM), without a hit: at the top dose activity change, negative = growth inhibition, actives largely listed as inhibitors | chicken DT40 Tdp1-/-;hTDP1 cells + 20 nM CPT, ATP luminescence, 48 h; further: potency means the concentration at half of the fitted maximal effect; nearly all actives have a fitted effect of over 55% in size
#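 Chicken DT40 Tdp1-/- cells complemented with human TDP1, 400 cells/well, exposed to compounds plus 20 nM camptothecin for at least 48 h at 37 C; viability read as ATP content by CellTiter-Glo luminescence.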
# DT40 TDP1 no CPT: qHTS for Inhibitors of human tyrosyl-DNA phosphodiesterase 1 (TDP1): qHTS in cells in absence of CPT | DT40 Tdp1-/- hTDP1 cells, no CPT, ATP luminescence, 48 h | Potency, µM (highest dose often 46.2 µM), without a hit: at the highest dose activity change, negative = growth inhibition, actives largely listed as inhibitors | actives 15% (n = 420,000) | AID 686978, 2013; further: potency means the concentration at half of the fitted maximal effect; nearly all actives have a fitted effect of over 55% in size
#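 Growth kinetics read by CellTiter-Glo luminescence after ≥48 hr at 37 °C. Cells: DT40 Tdp1-/- stably carrying human TDP1, 400 per well, compound exposure in the absence of CPT (DMSO vehicle).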
# HT1080 IDH1KD tx: HT-1080 IDH1 knockdown cell toxicity (counter line); Potency, µM (titrated, usually from 46.1 µM), for the others: at the highest dose activity, negative = toxicity, hits mostly cytotoxic; AID 686971; HT-1080 IDH1 knockdown viability, ATP luminescence, 48 h; actives 2% (n = 360,000);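 further: potency means the concentration at half of the fitted maximal effect; 0% = DMSO wells and -100% = cell-free medium wells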
#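 Cytotoxicity counter-line: IDH1KD HT-1080, 48 h, CellTiter-Glo. Curves classed by r2, magnitude and activity.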
# HT1080-NT tox: kills 2HG-producing HT-1080-NT fibrosarcoma cells | HT-1080-NT fibrosarcoma viability, CellTiter-Glo ATP luminescence, 48 h | Potency, µM (series often up to 46.1 µM), without a hit: top-dose activity, negative = less viability, most hits filed as cytotoxic | actives 1.6% (n = 360,000) | AID 686970;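 further: NT is the 2HG producing partner of a matched IDH1 knockdown line; potency means the concentration at half of the fitted maximal effect; 0% = DMSO-treated cells and -100% = media-only wells without cells; nearly all actives have a fitted effect of over 55% in size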
#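 HT-1080-NT; 750 cells/well; 5% FBS RPMI; 48 h compound, 37 degrees C; CellTiter-Glo luminescence; curve fitting and curve-class assignment.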
# IL1B secr inh: inhibitors of inflammasome signaling (IL-1 beta secretion) | AID 743279 | THP-1 LPS/ATP IL-1B secretion, AlphaLISA, 16 h; active compounds read low | actives 4.7% (n = 360,000) | activity change, % at 57.5 µM; in the data active means activity change below about -50%; inconclusive means mostly about -30% to -49%
#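 THP-1 cells pretreated 1 hr with compounds (up to 57.5 uM final), then stimulated with LPS (250 ng/mL final) plus ATP (1.25 mM final); secreted IL-1B measured by AlphaLISA after 16 hr, decreased signal indicating inhibition.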
# * marks the source's active call; other numbers are inactive results; ? = inconclusive; · = no result given; ! = a repeat was not active; [ ] = remark or other dose. Hits are enriched below; roughly 19% of the tested compounds scored in any of these assays. Unless noted, the call rests on the fitted dose curve; in most records, active means well fitted curve in the direction sought with a large enough effect; inconclusive means small, poorly fitted or top-dose-only effect, or another doubt; inactive means no such curve, though single readings can be large; an effect the other way counts as inactive or inconclusive. Unless noted, on the % scale 0 is the no-effect control and ±100 the full control effect.
SMILES,DT40 TDP1 CPT,DT40 TDP1 no CPT,HT1080 IDH1KD tx,HT1080-NT tox,IL1B secr inh
Cc1ccc2nc(-c3ccc(CN4CCC(n5c(=O)[nH]c6ccccc65)CC4)cc3)c(-c3ccccc3)nc2c1,8.2µM*,12µM*,?,?,-74*
CCN1CCN(Cc2cc(OC)c(OC)cc2[N+](=O)[O-])CC1,-6%,-9%,9%,2%,20
Cc1nc(C)n(CC(O)COc2ccc3cc(Br)ccc3c2)n1 (centres undefined),?,?,?,-6%,-15
CC(C)(C)C(=O)Cn1c(NCCCl)nc2ccccc21,6%,?,29%,5%,22
CCOC(=O)c1ccc(N2CCN(c3ccccc3F)CC2)c(NC(=O)Nc2ccc(Cl)c(Cl)c2)c1,1.3µM*,1.3µM*,·,·,·
Cc1cccc(NC(=O)CSc2ccc(-c3ccco3)nn2)c1,?,29µM*,-2%,-2%,0
Nc1ncnc2c1ncn2[C@@H]1O[C@H](COP(=O)(O)OP(=O)(O)OP(=O)(O)O)[C@@H](O)[C@H]1O,0%,-1%,?,?,1
O=C(Nc1cccc(Br)c1)Oc1cccc2cccnc12,5.2µM*,3.3µM*,?,16µM*,-23
O=C1CC(=O)N(Cc2ccccc2)C(=O)N1Cc1ccccc1,-10%,-13%,2%,9%,-6
CCc1ccccc1NC(=O)C(CC)Oc1ccccc1-c1nnc(-c2ccccc2)o1 (centres undefined),5.8µM*,5.2µM*,·,·,·
O=c1c2ccccc2nc(/C=C/c2ccc(O)cc2)n1-c1cccc(O)c1,?,?,?,-22%,24
O=C(NCC1=C(c2cccc3ccccc23)C[C@@H]2CC[C@H]1N2Cc1ccco1)c1cccnc1,?,?,6%,-9%,-5
Clc1cccc(N2Cc3ccccc3-n3nncc3C2)c1,?,?,?,-23%,-9
C[C@]12CCC(=O)C=C1CC[C@@H]1[C@@H]2CC[C@]2(C)C(=O)CC[C@@H]12,?,18µM*!,6%,19%,5
c1ccc(C[n+]2ccccc2)cc1,?,16µM*,-5%,-2%,0
OCC1OC(n2cnc3c(Cl)ncnc32)C(O)C1O (centres undefined),9.2µM*,4.6µM*,·,·,·
Cc1ccc(Cn2nnnc2CN2CCC(n3nnc4cc(C(F)(F)F)ccc43)CC2)cc1,?,21µM*,?,?,?
CCc1nc2ccc(C(=O)N3CCN(C(=O)c4ccco4)CC3)cn2c1N(C)Cc1ccc(OC)cc1,?,?,2%,?,29
Nc1cc(C(=O)Nc2ccccc2F)ccc1N1CC2CC(C1)c1cccc(=O)n1C2 (centres undefined),?,?,-24%,-18%,24
CCOC(=O)C(NC(=O)CC)(Nc1ccc(C(O)(C(=O)OCC)C(F)(F)F)cc1C)C(F)(F)F (centres undefined),-18%,-13%,-5%,-4%,-25
COc1ccc(CNC(=O)C2CCN(c3nc(OC)nc(OC)n3)CC2)cc1,?,16µM*,0%,3%,13
O=C(NCC1=C(c2cccc3ccccc23)C[C@@H]2CC[C@H]1N2Cc1ccco1)c1cccs1,?,15µM*,?,?,-2
CNC(=O)OCC[N+](C)(C)C,5%,-19%,·,·,·
CCCCCCCCCCCCCCCCOC[C@H](COP(=O)([O-])OCC[N+](C)(C)C)OC(C)=O,-16%[4.12 µM],-18%[4.12 µM],·,·,·
CNC(=O)N(C)c1ccc(C(O)(C(=O)OC)C(F)(F)F)cc1 (centres undefined),11%,-7%,12%,3%,25
SMILES,DT40 TDP1 CPT,DT40 TDP1 no CPT,HT1080 IDH1KD tx,HT1080-NT tox,IL1B secr inh
CCN(CC)C(=O)[C@@H]1C=C2c3cccc4[nH]cc(c34)C[C@H]2N(C)C1,40µM*,40µM*,·,·,·
CCC1(c2cccc(O)c2)CCCCN(C)C1 (centres undefined),?,-18%,-4%,10%,-13
Cc1cccc(N2CCN(C(=O)c3ccc(CNc4c(N5CCC(C)CC5)c(=O)c4=O)cc3)CC2)c1C,?,16µM*,-2%,-1%,0
COc1ccc(OCC(=O)N2CCN(Cc3cc(=O)n4nc(-c5ccccc5C)sc4n3)CC2)cc1,15µM*,10µM*,·,·,·
CC(C)(C)c1ccc(O)c(CN2CCN(c3ccccc3)CC2)c1,?,?,-2%,1%,0
C[n+]1ccc(-c2cc[n+](C)cc2)cc1,-1%,-4%,-28%,?,-27
CN1[C@@H](CC(=O)c2ccccc2)CCC[C@H]1C[C@H](O)c1ccccc1,24µM*!,21µM*!,-1%,-12%,-18
CN1CCN(c2nc([N+](=O)[O-])nn2C)CC1,-14%,-1%,4%,0%,-12
COC(=O)C1=C(c2ccc(OC(F)(F)F)cc2)C[C@@H]2CC[C@H]1N2C(=O)NC1CCCCC1,?,16µM*,-12%,-3%,-14
C/C(=N\NP(=S)(c1ccccc1)c1ccccc1)c1ccc(O)cc1O,-31%,-21%,-25%,?,-17
N[C@H](CCCCCP(=O)(O)O)C(=O)O,-6%,0%,·,·,·
Cn1c(=O)oc2cc(S(=O)(=O)N3CCC(C(=O)N4CC=C(c5ccccc5)CC4)CC3)ccc21,23µM*,12µM*,3%,0%,-8
CC12CCCCC1=[N+]([O-])CN2O (centres undefined),1%,15%,21%,19%,47
Fc1ccc(N2CCN(c3ncnc4c3nc3n4CCCCC3)CC2)cc1,-19%,18µM*,·,·,·
N#Cc1ccc(NC(=O)CN2C(=O)NC3(CCCC3)C2=O)cc1Cl,-3%,?,2%,2%,-2
c1ccc2c(c1)CSc1ccccc1C2C1=NCCN1 (centres undefined),-14%,?,?,?,9
O=C(CN1CCCC2CCCCC21)c1ccc(I)cc1 (centres undefined),-6%,-2%,·,·,·
COc1ccc(N(CC(=O)Nc2cccc(SC)c2)S(C)(=O)=O)cc1Cl,-23%,?,-27%,-5%,0
